Experimental data: PubChem BioAssay (Tox21)
Records with an inconclusive call do not appear. The source made the active and inactive calls. Unless noted, calls follow the shape of the dose curve; as a rule, active = well fitted curve in the direction sought with a large enough effect in the repeat runs; inconclusive = weak or mixed curves; inactive = no such curve, though single readings can be large; an effect the other way counts as inactive or inconclusive.

Tests used:
[1] = qHTS assay to identify small molecule agonists of the peroxisome proliferator-activated receptor delta (PPARd) signaling pathway - cell viability counter screen (AID 743211); also: nearly all actives have a fitted effect of over 55% in size
Procedure, shortened: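 Viability of GeneBLAzer PPARd UAS-bla HEK293H cells was assessed after 17 h compound incubation at 37C, using CellTiter-Glo reagent added after the reporter read and luminescence recorded 30 min later.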

[2] = biological target: Peroxisome proliferator-activated receptor delta (Homo sapiens) (UniProt Q03181); assay: qHTS assay to identify small molecule agonists of the peroxisome proliferator-activated receptor delta (PPARd) signaling pathway (AID 743212; calls by dose curve;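 also: HEK293H cells with PPARd UAS beta-lactamase reporter GeneBLAzer system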)
Peroxisome proliferator-activated receptor delta (Homo sapiens), sequence (Q03181 whole entry, looked up): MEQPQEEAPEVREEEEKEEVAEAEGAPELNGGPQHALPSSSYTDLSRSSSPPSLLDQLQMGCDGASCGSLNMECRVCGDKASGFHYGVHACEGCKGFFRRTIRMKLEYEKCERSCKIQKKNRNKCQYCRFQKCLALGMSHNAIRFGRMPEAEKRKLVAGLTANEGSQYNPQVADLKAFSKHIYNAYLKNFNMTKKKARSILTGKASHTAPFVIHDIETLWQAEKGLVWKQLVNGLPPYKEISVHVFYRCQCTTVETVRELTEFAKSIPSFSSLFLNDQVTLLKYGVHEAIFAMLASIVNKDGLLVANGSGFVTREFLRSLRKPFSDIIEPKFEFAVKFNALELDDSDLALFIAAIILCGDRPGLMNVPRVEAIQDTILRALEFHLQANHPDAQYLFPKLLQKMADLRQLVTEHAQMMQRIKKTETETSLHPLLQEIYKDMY
Procedure, shortened: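 Beta-lactamase reporter read by fluorescence (LiveBLAzer B/G FRET, 2 h, room temperature). Test agents, in DMSO, incubated at 37 C with PPARd-bla HEK293H cells.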

[3] = qHTS assay to identify small molecule antagonists of the peroxisome proliferator-activated receptor delta (PPARd) signaling pathway - cell viability counter screen (AID 743213); also: nearly all actives have a fitted effect of over 50% in size
Procedure, shortened: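 Viability counter-screen, qHTS format: PPARd-bla HEK293H, L165041 300 nM final, 17 h compound exposure at 37 C, CellTiter-Glo luminescence after 30 min RT.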

[4] = biological target: Peroxisome proliferator-activated receptor delta (Homo sapiens) (UniProt Q03181); assay: qHTS assay to identify small molecule antagonists of the peroxisome proliferator-activated receptor delta (PPARd) signaling pathway (AID 743215; active = well fitted inhibition curve with a large enough effect in the signal ratio in the repeat runs, not every such curve was filed as active; the % refers to the signal ratio;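 also: cells stimulated with agonist L165041 at 300 nM final during compound exposure; series mostly up to about 62 µM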)
Procedure, shortened: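 Plated HEK293H PPARd-bla cells rested 5 h at 37 C and 5% CO2. Compound, then agonist L165041 at 300 nM final, was added; 17 h at 37 C followed. Substrate loading, 2 h room temperature, fluorescence measured.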

[5] = qHTS assay to identify small molecule agonists of the farnesoid-X-receptor (FXR) signaling pathway - cell viability counter screen (AID 743218); also: nearly all actives have a fitted effect of over 45% in size
Procedure, shortened: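 Viability of FXR-bla HEK 293T cells is measured by ATP-based CellTiter-Glo luminescence following 16 h compound treatment at 37 C and a prior 2 h room-temperature beta-lactamase substrate step.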

[6] = qHTS assay to identify small molecule antagonists of the farnesoid-X-receptor (FXR) signaling pathway - cell viability counter screen (AID 743221; active = well fitted cell-killing curve with a large enough effect in the repeat runs, not every such curve was filed as active; also: nearly all actives have a fitted effect of over 50% in size)
Procedure, shortened: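 Quantitative HTS of the Tox21 10K library run in parallel with the beta-lactamase reporter read. HEK 293T cells carrying a UAS-driven bla reporter got compound and 50 uM CDCA (final) for 16 h; ATP-based luminescence followed.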

[7] = biological target: Vitamin D3 receptor (Homo sapiens) (UniProt P11473); assay: qHTS assay to identify small molecule agonists of the vitamin D receptor (VDR) signaling pathway (AID 743222; calls by dose curve)
Vitamin D3 receptor (Homo sapiens), sequence (P11473 whole entry, looked up): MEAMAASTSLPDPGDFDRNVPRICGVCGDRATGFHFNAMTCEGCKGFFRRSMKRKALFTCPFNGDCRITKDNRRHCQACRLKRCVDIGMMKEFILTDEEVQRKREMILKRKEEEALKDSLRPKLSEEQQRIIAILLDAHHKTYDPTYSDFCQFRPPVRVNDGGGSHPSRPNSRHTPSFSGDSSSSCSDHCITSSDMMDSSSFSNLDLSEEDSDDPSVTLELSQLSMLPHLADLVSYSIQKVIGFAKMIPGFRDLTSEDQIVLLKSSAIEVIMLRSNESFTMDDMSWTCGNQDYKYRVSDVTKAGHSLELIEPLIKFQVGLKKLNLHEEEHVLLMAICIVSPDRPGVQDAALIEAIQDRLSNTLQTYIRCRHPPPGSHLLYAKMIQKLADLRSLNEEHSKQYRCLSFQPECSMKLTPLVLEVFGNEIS
Procedure, shortened: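 Fluorescence from cleaved LiveBLAzer B/G FRET substrate served as readout. VDR-bla cells had been treated 16 h at 37C with test compounds in DMSO, following a 4 h settling period, and substrate was loaded for 2 h at RT.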

[8] = biological target: Vitamin D3 receptor (Homo sapiens) (UniProt P11473); assay: qHTS assay to identify small molecule antagonists of the vitamin D receptor (VDR) signaling pathway (AID 743223; active = well fitted inhibition curve with a large enough effect in the signal ratio in the repeat runs, not every such curve was filed as active; the % refers to the signal ratio)
Procedure, shortened: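 Fluorescence from LiveBLAzer B/G FRET substrate, read after 2 h at room temperature, reflects beta-lactamase reporter activity in VDR-bla cells treated 16 h at 37C with compounds and agonist 1alpha,25-dihydroxyvitamin D3 (3 nM final).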

[9] = qHTS assay to identify small molecule agonists of the vitamin D receptor (VDR) signaling pathway - cell viability counter screen (AID 743224); also: series mostly up to about 63 µM; nearly all actives have a fitted effect of over 50% in size
Procedure, shortened: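 Compounds were pin-transferred onto VDR-bla cells plated 4 h earlier; following 16 h incubation at 37C, cell viability was quantified by CellTiter-Glo luminescence after 30 min at room temperature.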

[10] = qHTS assay to identify small molecule antagonists of the vitamin D receptor (VDR) signaling pathway - cell viability counter screen (AID 743225); also: nearly all actives have a fitted effect of over 50% in size
Procedure, shortened: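 Cells (VDR-UAS-bla HEK 293T) are plated, rested 4 h at 37C, dosed with compound and 3 nM final 1-alpha,25-dihydroxy vitamin D3, and incubated 16 h. Viability is taken from CellTiter-Glo luminescence in the reporter wells.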

[11] = qHTS assay to identify small molecule agonists of the NFkB signaling pathway (AID 1159509; active = well fitted curve in the direction sought with a large enough effect in the signal ratio in the repeat runs, not every such curve was filed as active; the % refers to the signal ratio; also: series mostly up to about 61 µM)
Procedure, shortened: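 Beta-lactamase reporter assay run in quantitative high-throughput format on an NF-kB-responsive ME-180 line, with 5 hr compound treatment and a FRET-based blue/green fluorescence readout.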

[12] = qHTS assay to identify small molecule agonists of the endoplasmic reticulum stress response signaling pathway (AID 1159516; active = well fitted activation curve with a large enough effect in the signal ratio in the repeat runs, not every such curve was filed as active; the % refers to the signal ratio)
Procedure, shortened: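 Using a HeLa line with an ESRE-driven beta-lactamase gene, agonist activity was measured by FRET substrate fluorescence (460 and 530 nm emission) after cells were treated with compounds for 5 hr at 37 C and 5% CO2.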

[13] = qHTS assay to identify small molecule agonists of the endoplasmic reticulum stress response signaling pathway - cell viability counter screen (AID 1159517; calls by dose curve)
Procedure, shortened: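 Cytotoxicity of test compounds toward ESRE-bla HeLa cells was assessed after 5 hr exposure. The luminescent CellTiter-Glo signal was measured 30 min after reagent addition.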

[14] = qHTS assay to identify small molecule antagonists of the retinoid-related orphan receptor gamma (ROR-gamma) signaling pathway - cell viability counter screen (AID 1159520); also: nearly all actives have a fitted effect of over 50% in size
Procedure, shortened: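 Tet-on ROR gamma CHO cells (1,000/well) were plated 4 hr, given compounds in DMSO for 2 hr at 37 C, then induced with 1 uM final doxycycline for 16 hr. Viability was read as ATP by CellTiter-Glo luminescence after 30 min.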

[15] = qHTS assay to identify small molecule agonists of the AP-1 signaling pathway (AID 1159526; calls by dose curve)
[16] = biological target: Nuclear receptor ROR-gamma (Homo sapiens) (UniProt P51449); assay: qHTS assay to identify small molecule antagonists of the retinoid-related orphan receptor gamma (ROR-gamma) signaling pathway (AID 1159521)
Procedure, shortened: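 RORγ antagonism is scored from reduced reporter luminescence in Tet-on CHO cells. Induction used 1 uM final doxycycline hyclate for 16 h at 37 C, following a 2 h compound exposure.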

[17] = qHTS assay to identify small molecule agonists of the AP-1 signaling pathway - cell viability counter screen (AID 1159525; calls by dose curve; also: nearly all actives have a fitted effect of over 55% in size)
Procedure, shortened: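 Each titration point was normalised to DMSO and tetra n-octyl ammonium bromide controls. The read was Cell Titer Glo luminescence after 30 min at RT, following 5 h compound exposure of ME-180 AP-1-bla cells at 37 °C.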

[18] = biological target: Bile acid receptor (Homo sapiens) (UniProt Q96RI1); assay: qHTS assay to identify small molecule antagonists of the farnesoid-X-receptor (FXR) signaling pathway (AID 743217; active = well fitted inhibition curve with a large enough effect in the signal ratio in the repeat runs, not every such curve was filed as active; the % refers to the signal ratio)
Bile acid receptor (Homo sapiens), sequence (Q96RI1 whole entry, looked up): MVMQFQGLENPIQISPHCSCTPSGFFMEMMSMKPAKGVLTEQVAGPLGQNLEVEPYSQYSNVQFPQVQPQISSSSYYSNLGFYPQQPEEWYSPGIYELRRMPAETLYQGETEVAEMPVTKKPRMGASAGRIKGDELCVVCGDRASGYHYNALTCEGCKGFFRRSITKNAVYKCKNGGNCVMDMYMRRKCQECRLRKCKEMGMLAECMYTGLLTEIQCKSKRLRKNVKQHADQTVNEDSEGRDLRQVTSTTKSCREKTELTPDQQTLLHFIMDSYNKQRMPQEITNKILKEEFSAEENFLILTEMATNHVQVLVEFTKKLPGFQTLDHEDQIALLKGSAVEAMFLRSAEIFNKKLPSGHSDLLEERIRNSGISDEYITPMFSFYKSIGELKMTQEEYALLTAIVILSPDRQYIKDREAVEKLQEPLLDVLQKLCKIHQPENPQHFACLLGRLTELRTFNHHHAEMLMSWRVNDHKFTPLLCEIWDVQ
Procedure, shortened: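 Screen of the Tox21 10K library in quantitative HTS format using FXR-UAS-bla HEK 293T reporter cells. Agonist chenodeoxycholic acid, 50 uM final, added with compounds; 16 h incubation at 37 °C; beta-lactamase FRET fluorescence measured.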

[19] = biological target: Bile acid receptor (Homo sapiens) (UniProt Q96RI1); assay: qHTS assay to identify small molecule agonists of the farnesoid-X-receptor (FXR) signaling pathway (AID 743220; active = well fitted activation curve with a large enough effect in the signal ratio in the repeat runs, not every such curve was filed as active; the % refers to the signal ratio)
Procedure, shortened: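 FXR-UAS-bla HEK 293T cells carrying a UAS-driven beta-lactamase reporter were plated for 5 h at 37C/5% CO2, then exposed to DMSO-dissolved Tox21 10K compounds for 16 h at 37C. A LiveBLAzer B/G FRET substrate was loaded for 2 h at room temperature before fluorescence reading.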

[20] = qHTS assay to identify small molecule agonists of the NFkB signaling pathway - cell viability counter screen (AID 1159515; calls by dose curve; also: series mostly up to about 61 µM; nearly all actives have a fitted effect of over 55% in size)
Procedure, shortened: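 Parallel cytotoxicity counter screen in ME-180 cells carrying an NFkB-response-element beta-lactamase reporter, 2,000 cells/well. Compound exposure lasted 5 hr at 37 C, 5% CO2. Cell viability was quantified by CellTiter-Glo luminescence.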

Measured: Potency

C#CCN1C(=O)COc2cc(F)c(N3C(=O)C4=C(CCCC4)C3=O)cc21
inactive: [1] | [2] | [3] | [4] | [5] | [6] | [7] | [8] | [9] | [10] | [11] | [12] | [13] | [14] | [15]

[O]=[Cd]
inactive: [1] | [2] | [4] | [5] | [6] | [7] | [9] | [10] | [11] | [12] | [13] | [14] | [16]

CC(C(=O)c1ccccc1)N(C)C (stereo not given)
inactive: [1] | [2] | [4] | [5] | [6] | [11] | [12] | [13] | [14] | [16] | [17] | [15]

O=NN1CCN(N=O)CC1
inactive: [3] | [18] | [19] | [6] | [7] | [8] | [10] | [11] | [12] | [13] | [14] | [16] | [17] | [15]

Fc1ccc(C2(Cn3cncn3)OC2c2ccccc2Cl)cc1 (stereo not given)
inactive: [1] | [3] | [18] | [5] | [6] | [7] | [11] | [12] | [13] | [14] | [16] | [17] | [15]

CCOP(=O)(OCC)OP(=O)(OCC)OCC
inactive: [1] | [2] | [3] | [4] | [18] | [5] | [19] | [6] | [9] | [10] | [11] | [12] | [13] | [14] | [16] | [17] | [15]

COC(C)(C)C
inactive: [1] | [2] | [6] | [7] | [8] | [9] | [11] | [12] | [13] | [14] | [15]

OC(Cn1cncn1)(c1ccc(F)cc1)c1ccccc1F (stereo not given)
inactive: [1] | [2] | [3] | [4] | [5] | [6] | [8] | [9] | [10] | [11] | [12] | [13] | [14] | [16] | [17] | [15]

ClCC(Cl)(Cl)Cl
inactive: [1] | [2] | [4] | [18] | [19] | [6] | [8] | [9] | [10] | [11] | [20] | [12] | [13] | [14] | [15]

COC(=O)C(c1ccccc1)C1CCCCN1 (stereo not given)
inactive: [1] | [3] | [18] | [5] | [19] | [7] | [8] | [11] | [12] | [13] | [14] | [16] | [17] | [15]

Oc1c(Cl)cccc1Cl
inactive: [1] | [2] | [3] | [4] | [6] | [7] | [8] | [9] | [20] | [12] | [13] | [14] | [17] | [15]

C=CC1CC=CCC1 (stereo not given)
inactive: [1] | [2] | [3] | [4] | [18] | [5] | [19] | [6] | [7] | [9] | [20] | [12] | [13] | [14] | [17] | [15]

COP(=S)(OC)Oc1c(Cl)cc(C)cc1Cl
inactive: [2] | [4] | [5] | [6] | [8] | [10] | [20] | [12] | [13] | [14] | [15]

OC(c1ccccc1)(c1ccccc1)C1CCNCC1
inactive: [1] | [3] | [18] | [19] | [6] | [9] | [10] | [20] | [12] | [13] | [14] | [17] | [15]

c1coc(-c2nc3ccccc3[nH]2)c1
inactive: [2] | [4] | [6] | [7] | [8] | [9] | [20] | [12] | [13] | [14] | [17] | [15]

Cc1ncc(CNC(=O)N(CCCl)N=O)c(N)n1
inactive: [1] | [2] | [3] | [18] | [6] | [9] | [10] | [20] | [12] | [13] | [14] | [17] | [15]

CC1CN1P(=O)(N1CC1C)N1CC1C (stereo not given)
inactive: [3] | [5] | [6] | [8] | [9] | [20] | [12] | [13] | [14] | [16]

CC(=O)[C@H]1CC[C@H]2[C@@H]3CC[C@H]4C[C@H](O)CC[C@]4(C)[C@H]3C(=O)C[C@]12C
inactive: [1] | [2] | [3] | [4] | [18] | [5] | [19] | [6] | [9] | [10] | [12] | [13] | [14] | [17] | [15]

c1ccc(N2CCNCC2)cc1
inactive: [1] | [18] | [5] | [19] | [6] | [7] | [8] | [9] | [10] | [12] | [13] | [14] | [17] | [15]

CCN(CC)C(=O)[C@@H]1C=C2c3cccc4[nH]cc(c34)C[C@H]2N(C)C1
inactive: [1] | [2] | [4] | [19] | [6] | [9] | [12] | [13] | [14] | [16] | [17] | [15]
